High-throughput results: PubChem, National Center for Advancing Translational Sciences (NCATS)
This is a sample that favours compounds with a hit; in the whole collection about 5.7% have one here.
DRD3 agonist: activates the human D3 dopamine receptor. D3R DiscoveRx beta-arrestin cells, luminescence, 90 min. max activation, %. 0.58% of 410,000 active. AID 652048; in the data active = max activation above about 30%; note: 0% is about no effect
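Cells at 1500/well, incubated overnight, then treated with pinned compounds (dopamine as control) for 90 min at 37 degrees C. DiscoveRx reagent added for 30 - 60 minutes at room temperature; luminescence read.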
ClpP mod: qHTS Assay for Activators of ClpP; 1.9% of 340,000 active; Potency, µM (highest dose often 57.5 µM), without a hit: at the highest dose activity change, negative = active; ATP-dependent Clp protease proteolytic subunit (Bacillus subtilis (strain 168)), P80244; purified B. subtilis ClpP, FRET peptide cleavage, 20 min; AID 651965, 2013; active = well fitted falling curve with a large enough effect; inconclusive = small, poorly fitted or top-dose-only effect; inactive = no such curve, though single readings can be large or run the other way; note: potency is the fitted concentration of half-maximal effect; the source files actives as falling curves though it sought activators and does not explain the sign; nearly all actives have a fitted effect of over 65% in size
Target sequence (P80244 whole entry, looked up): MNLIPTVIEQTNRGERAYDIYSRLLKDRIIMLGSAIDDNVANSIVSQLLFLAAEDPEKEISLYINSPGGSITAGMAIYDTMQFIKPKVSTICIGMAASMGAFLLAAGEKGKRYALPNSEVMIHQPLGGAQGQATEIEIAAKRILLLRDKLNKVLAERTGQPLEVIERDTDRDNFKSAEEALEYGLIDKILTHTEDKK
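Buffer: 100 mM Tris/HCl pH8, 100 mM KCl, 0.05% low protease BSA, 2.5% glycerol, 0.01% Tween-20. ClpP 10 microg/mL final; 20 min RT; delta FRET normalized to ADEP and DMSO controls.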
HEK293 tox: cytotoxicity in counter-screen for GLP-1R inverse agonists; HEK293 cAMP-luciferase reporter cells, luminescence, 24 h; 0.13% of 410,000 active; Potency, µM (doses to about 38.3 µM), for the others: at the highest dose activity change, negative = inhibition, hits mostly inhibitors;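 note: loss of luciferase light is scored as toxicity; potency is the fitted concentration of half-maximal effect; % is set by controls: 0 for no effect and ±100 for the full control effect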
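Seeding density was 200 cells/uL; after overnight-length (12 h) culture, 23 nL compounds went on for 24 h at 37 °C. Readout used a luciferase detection reagent, luminescence taken after 12 min at room temperature.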
GLP-1R inv ag: GLP-1 receptor (human) inverse agonism; 1.6% of 410,000 active; HEK293 GLP-1R CRE-luciferase, luminescence, 24 h; GLP-1R form is constitutively active; Potency, µM (series often up to 38.3 µM), for inactives: top-dose activity change, negative = inhibition, most hits filed as inhibitors; P43220; note: potency is the fitted concentration of half-maximal effect; % is set by controls: 0 for no effect and ±100 for the full control effect; nearly all actives have a fitted effect of over 55% in size
Target sequence (P43220 whole entry, looked up): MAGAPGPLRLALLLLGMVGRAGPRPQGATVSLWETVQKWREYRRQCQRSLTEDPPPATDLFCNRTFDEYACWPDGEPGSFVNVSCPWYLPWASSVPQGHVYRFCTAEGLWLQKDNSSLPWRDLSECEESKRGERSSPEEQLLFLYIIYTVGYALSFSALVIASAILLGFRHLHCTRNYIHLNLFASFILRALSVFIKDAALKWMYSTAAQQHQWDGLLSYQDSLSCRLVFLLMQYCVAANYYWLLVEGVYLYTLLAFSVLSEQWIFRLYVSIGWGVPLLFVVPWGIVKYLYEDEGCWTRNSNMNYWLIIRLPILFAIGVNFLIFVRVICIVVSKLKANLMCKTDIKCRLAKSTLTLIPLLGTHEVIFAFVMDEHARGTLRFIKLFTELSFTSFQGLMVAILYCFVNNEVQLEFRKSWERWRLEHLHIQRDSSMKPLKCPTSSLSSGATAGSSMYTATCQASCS
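GLP-1R inverse agonism mode: basal reporter luminescence in engineered HEK293 cells measured after one day of compound exposure at 37 deg C, with a 12 min room-temperature detection step.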
GLP-1R agonist: agonists of human GLP-1 receptor; AID 624172; P43220; 0.007% of 380,000 active; Potency, µM (titrated, usually from 45.6 µM), for inactives: at the highest dose activation, actives largely listed as activators; HEK293 GLP-1R CRE-luciferase, luminescence, 4-6 h; cells express a hypersensitive GLP-1R form; note: potency is the fitted concentration of half-maximal effect; % of control where 0% means no effect
D3 antag: antagonists of human D3 dopamine receptor | P35462 | 2.5% of 360,000 active | max response, negative = inhibition, % | D3R cells, DiscoveRx beta-arrestin luminescence, antagonist mode; hits give low values | AID 652054; in the data active = max response below about -50%; inconclusive = no clear call, values can overlap the other calls; note: % is set by controls: 0 for no effect and ±100 for the full control effect
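Cells expressing the human receptor were seeded at 1500 cells/well, incubated overnight at 37 degrees C in 5% CO2, then exposed to library compounds with dopamine controls for 90 minutes at 37 degrees C before luminescent detection.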
Starred values were filed as active, the others as inactive; ? = inconclusive; · = not tested or not shown; ! = a repeat was not active. Unless noted, calls come from the whole dose curve; as a rule, active = well fitted curve in the direction sought with a large enough effect; inconclusive = small, poorly fitted or top-dose-only effect, or another doubt; inactive = no such curve, though single readings can be large; an effect the other way counts as inactive or inconclusive.

SMILES | DRD3 agonist | ClpP mod | HEK293 tox | GLP-1R inv ag | GLP-1R agonist | D3 antag
CCc1nnc(NC(=O)CCC(=O)N2CCN(CCOc3ccc(C)cc3)CC2)s1 | 45* | 0% | -16% | -30% | 0% | 0
CCOc1ccc(OCc2ccc(C(=O)NCc3ccncc3)o2)cc1 | 6 | 1% | 6% | 79% | -3% | 11
Cc1ccc(-n2nc(CO)c(C(=O)NCCCc3ccccc3)n2)cc1C | -20 | 32µM* | -5% | 0% | · | ·
O=C(Cn1cnc2c(nnn2-c2ccccc2)c1=O)N1CCOCC1 | 12 | -1% | 3% | -14% | -5% | -14
COCc1cc(=O)n2[nH]c(-c3ccc(C)cc3)cc2n1 | -9 | 20µM* | -8% | 0% | -1% | -6
CCN(C(=O)C(=O)Nc1ccc2nc3n(c(=O)c2c1)CCCCC3)c1ccc(F)cc1 | 9 | -3% | 3% | 4% | · | ·
COc1cccc(C2c3c(-c4ccccc4O)n[nH]c3C(=O)N2CCc2ccc(OC)c(OC)c2)c1 (centres undefined) | 4 | -2% | 1% | -29% | · | ·
COc1ccc(N/N=C(/N=Nc2nc(C)cc(=O)[nH]2)c2ccccc2)cc1 | -6 | -2% | 4µM* | ? | 0% | -57*
COc1ccccc1NC(=O)C(C)Sc1nnc2ccccn12 (centres undefined) | -3 | -12% | 10% | 1% | 0% | -19
COc1cc(NC(=O)NCCN2CCN(c3ccc(Cl)cc3)CC2)ccc1C | -12 | -8% | -8% | ? | 0% | ?
N#Cc1nc(Cc2ccccc2)oc1NCc1ccccc1Cl | -6 | -3% | 6% | ? | 31% | ?
O=C(CS(=O)(=O)c1nc(-c2ccc(Cl)cc2)cn1-c1ccccc1)Nc1cccc(Cl)c1 | 3 | -5% | -25% | ? | · | ·
O=c1c2[nH]c3ccc(F)cc3c2ncn1CCCN1CCOCC1 | -5 | 20µM* | 6% | -1% | 1% | 0
C[C@@H]1CN([C@H](C)CO)C(=O)c2cc(NC(=O)C3CCCCC3)ccc2O[C@@H]1CN(C)Cc1ccncc1 | -34 | -4% | 3% | 7% | -2% | -16
COc1ccc(-c2nc(CCNC(=O)c3cccs3)cs2)cc1OC | -7 | 28µM* | 2% | 52% | · | ·
CC(Oc1ccccc1)C(=O)Nc1ccc(S(=O)(=O)N2CCCC2)cc1 (centres undefined) | -16 | · | 9% | -7% | 3% | ?
Cc1cc(C(=O)N2CCN(C(c3ccccc3)c3ccccc3)CC2)on1 | 1 | 1% | 2% | -1% | -2% | 11
CCC1(C)Cc2c(sc3nc(NC)n(C)c(=O)c23)CO1 (centres undefined) | -3 | 14µM* | -4% | 0% | 3% | 15
CCn1c(=O)cc(SCC(=O)NCCCN2CCN(c3ccc(F)cc3)CC2)c2ccccc21 | -49 | -7% | -15% | -30% | 10% | -68*
CC1CC(C)CN(C(=S)Nc2ccc(SC(F)F)cc2)C1 (centres undefined) | 3 | 28µM* | ? | ? | -9% | 6
Cc1cc(C)cc(NC(=O)N2CCC(C(N)=O)(N3CCCCC3)CC2)c1 | 1 | -2% | 3% | 13% | · | ·
CC1COCC(C)N1C1=C(Cl)C(=O)c2ccccc2C1=O (centres undefined) | -9 | 2% | -28% | ? | -4% | -58*
CCCNC(=O)CCSc1nc(-c2ccc3c(c2)OCO3)cc(C(F)(F)F)n1 | 4 | 4% | -3% | 10% | 1% | ·
COc1ccc(N2CCN(C(=O)Nc3cccc(C(F)(F)F)c3)CC2)cc1 | -26 | -16% | 4% | 10µM* | 6% | ?
COc1ccc(C(=O)NC(=S)Nc2ccc(CN3CCOCC3)cc2)cc1 | 12 | · | 0% | -17% | 3% | 10
SMILES | DRD3 agonist | ClpP mod | HEK293 tox | GLP-1R inv ag | GLP-1R agonist | D3 antag
O=C(C#Cc1ccccc1)c1ccccc1 | -9 | -2% | -6% | ? | -5% | -65*
COc1ccccc1Cn1c(CNS(=O)(=O)c2ccccc2Cl)nc2cccnc21 | -4 | -9% | 1% | 11% | · | ·
COc1cccc(-c2nnc3n2N=C(C(C)(C)C)CS3)c1 | 1 | -3% | -22% | 11µM* | -18% | -12
CC1CCN(C(=O)CSc2c3c(nc4ccc(Cl)cc24)CCCC3)CC1 | 69* | -1% | -24% | ? | · | ·
COc1cc2c(cc1NC(=O)c1ccc3c(c1)OCO3)oc1ccccc12 | 12 | 32µM* | -6% | -19% | -1% | 9
Nc1c(S(=O)(=O)O)cc(Nc2ccc(Nc3nc(Cl)nc(Nc4ccc(S(=O)(=O)O)cc4)n3)c(S(=O)(=O)O)c2)c2c1C(=O)c1ccccc1C2=O | · | -5% | · | · | · | ·
O=C(O)C1CC=CCC1C(=O)N1CC=C(c2ccccc2)CC1 (centres undefined) | -12 | · | -8% | -26% | -1% | -62*
Cc1nn2c(N3CCN(CCO)CC3)c3c(nc2c1-c1ccccc1)CCCC3 | -20 | · | 0% | 3.5µM* | 26% | -20
CC1CCCN(CCOc2ccc3ccccc3c2Br)C1 (centres undefined) | -17 | · | ? | 10µM* | 20% | -96*
COc1ccc(C(NC(=O)C2CCN(CCCOc3ccccc3)CC2)c2cccs2)cc1 (centres undefined) | -12 | -3% | -11% | ? | 1% | -75*
CCOC(=O)C1(CC2CC2)CCN(C(=O)c2cc(OC)nc3ccccc23)CC1 | 12 | · | 1% | ? | ? | 14
C/C(=N\Nc1cc(N2CCCCC2)nc(C)n1)c1ccc(Br)cc1 | 67* | -1% | ? | 10µM* | 11% | 23
COc1cc(-c2nnc(-c3ccc(N4CCOCC4)cc3)o2)cc(OC)c1OC | 38* | 25µM* | -7% | 27% | 5% | 24
O=C(NCc1ccccc1)c1cccc(COc2ccc(Cl)cc2)c1 | -1 | -4% | 13% | ? | -2% | -8
O=c1c2c(nc3c(-c4ccccc4)c[nH]n13)CCCC2 | -15 | ? | -16% | 5% | 1% | -19
CCCOc1ccc(-c2cccc(NS(=O)(=O)c3cc(OC)ccc3OC)c2)nn1 | 2 | -1% | 1% | 15% | · | ·
